DAX1 inh-1 – NR0B1 (DAX1) inhibition; inhibition, % at 6.75 µM; 340,000 compounds, 0.99% hits; HEK293 Gal4-DAX1 luciferase reporter, luminescence; AID 504766;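 active means inhibition above the mean over all tested compounds plus 3 SD, cut at about 4.2% in these data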;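 further: 0% = DAX1-transfected cells with DMSO and 100% = empty-vector control cells with DMSO; inhibition shows as a rise in luminescence from relieved DAX1 repression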
Target sequence (P51843 207-470 limits assumed): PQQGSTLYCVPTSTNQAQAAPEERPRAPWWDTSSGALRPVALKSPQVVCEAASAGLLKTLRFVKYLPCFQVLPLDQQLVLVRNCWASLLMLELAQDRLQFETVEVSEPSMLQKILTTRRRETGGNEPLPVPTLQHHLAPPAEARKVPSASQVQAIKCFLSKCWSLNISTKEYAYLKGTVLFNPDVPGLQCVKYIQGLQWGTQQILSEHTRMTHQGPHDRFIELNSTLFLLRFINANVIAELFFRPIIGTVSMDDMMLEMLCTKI
hcDAF12 agonist – activators of H. contortus DAF-12 nuclear receptor; HEK293 hcDAF-12 lit1-tk-luc reporter, luminescence; 0% DMSO, 100% Δ7-dafachronic acid; activation, % at 6.8 µM; 370,000 compounds, 1.4% hits; AID 652067;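 active means activation above the mean of all tested compounds plus 3 SD, cut at about 5.5% in these data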;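 further: 100% = response to 3 µM Δ7-dafachronic acid high control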
hgDAF12 agonist – activates the H. glycines DAF-12 receptor ligand-binding domain | 370,000 compounds, 1.8% hits | AID 687014 | activation, % at 6.8 µM | HEK293 GAL4-hgDAF12 UAS-luciferase reporter, agonist luminescence; normalized to butyrate control;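 active means activation above a cutoff set at the mean of all screened compounds plus 3 SD, cut at about 10% in these data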;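 further: 0% = DMSO wells and 100% = sodium butyrate wells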
ssDAF12 agonist – activators of S. stercoralis DAF-12 nuclear receptor. HEK293 ssDAF-12/GRIP1 lit1-tk-luc reporter, luminescence; % of 3 µM dafachronic acid response. activation, % at 6.8 µM. 370,000 compounds, 1% hits. AID 652126;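 active means activation above the mean over all tested compounds plus 3 SD, cut at about 0.9% in these data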;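 further: 0% = DMSO-only wells and 100% = 3 µM delta7-dafachronic acid wells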
AHR act – activates the human aryl hydrocarbon receptor | AHR-responsive luciferase reporter cells, luminescence | activation, % at 5 µM | 320,000 compounds, 2.5% hits | AID 2796; in the data active means activation above about 47%;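 further: 0% = vehicle wells and 100% = reference agonist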
DAX1 inh-2 – blocks DAX1 repression of SF-1 activated StAR promoter; HEK293T StAR-luciferase reporter, SF-1/DAX-1 repression relief; inhibition, % at 6.8 µM; 370,000 compounds, 1.1% hits; AID 652010;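 active means inhibition above the mean over all tested compounds plus 3 SD, cut at about 3.6% in these data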;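 further: 0% = DAX-1 cells with DMSO and 100% = cells lacking DAX-1 with DMSO; higher inhibition means more luminescence from relief of DAX-1 repression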
* = called active by the depositor; x = no result shown. The list is not random: actives were taken first. Their share in the collection is about 5.7%.

SMILES	DAX1 inh-1	hcDAF12 agonist	hgDAF12 agonist	ssDAF12 agonist	AHR act	DAX1 inh-2
COc1ccc(CCNC(=O)COC(=O)Cn2cnc3c2c(=O)n(C)c(=O)n3C)cc1	-0.5	0.6	-1.7	-0.3	-0.3	3.1
CCOC(=O)c1sc(=NC(=O)c2cccc(C)c2)n(C)c1C	0.8	2.4	7.2	-0.6	14.2	3.8*
CCn1nc(C)c(CNC(=O)Nc2ccc3c(c2)OCO3)c1C	0.9	2.4	3.3	-1.0	68.0*	2.3
CN(CC(=O)Nc1ccccc1N1CCCC1)S(=O)(=O)c1ccc(F)cc1	-1.6	0.8	-1.8	-1.2	4.0	-1.9
C[C@@H](C(=O)N=c1sc2ccccc2n1C)N1C(=O)C2CC=CCC2C1=O (stereo partly drawn)	-0.9	1.3	-1.1	1.0*	x	0.1
COc1ccc(NC(=O)Nc2nccs2)cc1	2.5	0.7	11.0*	-0.6	1.0	0.4
C=CCn1c(SCC(=O)c2ccc(F)cc2)nnc1-c1ccc(F)cc1	x	-2.5	3.1	-1.4	x	0.1
COc1ccc(C2Nc3ccc4ccccc4c3-c3c2c(=O)oc2ccccc32)cc1 (stereo not drawn)	0.3	3.6	0.7	1.4*	7.5	0.1
C/C(=N/OCC(=O)NCCCCCCNC(=O)CO/N=C(/C)c1cccs1)c1cccs1	-0.2	-3.5	-2.5	-1.8	3.5	-0.3
Cc1c2cnccc2c(C)c2c1oc1ccccc12	2.1	1.9	11.1*	-0.9	x	1.0
O=C(Nc1c(C(=O)N2CCC(N3CCCCC3)CC2)oc2ccccc12)c1c(F)cccc1F	0.1	0.4	1.0	-0.7	-0.3	1.6
CC1=CC(=O)C(C(C)C)=C/C1=N\OC(=O)c1cccc2nc(C)oc12	1.2	5.7*	-1.7	0.0	2.0	-0.3
O=c1c(-c2ccccc2)c[nH]n1-c1cccc([N+](=O)[O-])c1	8.3*	0.8	2.6	-0.6	1.6	1.8
COc1ccc(/C(C)=N/Nc2nc3ccccc3n3cnnc23)cc1OC	x	2.8	-1.6	-1.3	61.1*	-0.1
COc1cc(-c2noc(C)c2C#Cc2ccsc2)cc(OC)c1OC	-0.6	0.3	-2.1	-1.2	39.6	-1.2
Cc1cccc(/C=N/Nc2ccc3ccccc3n2)c1	-7.0	3.5	-1.7	-1.7	24.4	1.2
CCCCNc1cccc2c1S(=O)(=O)N[C@@H](Cc1ccccc1)CO2	x	-2.2	-0.3	-1.2	x	-1.4
COc1ccc(NC(=O)c2ccccc2NC(=O)c2ccco2)cc1	0.9	-1.7	0.7	-0.4	62.6*	0.2
CCOC(=O)N/N=C(\C)c1ccc(-n2cnnn2)cc1	0.4	2.4	12.8*	-0.1	0.8	1.4
CN(Cc1ccccc1Cl)C(=O)CCNC(=O)c1ccco1	10.3*	-0.5	-0.3	-0.9	x	1.7
O=C1c2ccccc2NC(c2ccc(-c3cccc(F)c3)o2)N1O (stereo not drawn)	2.7	4.6	9.1	-0.1	47.4*	2.7
CC[C@@]1(C(=O)OC)N[C@H](CN(C)C(=O)COc2ccccc2)[C@@H]2C(=O)N(C)C(=O)[C@@H]21	0.7	-0.1	-0.2	0.2	0.1	2.9
CCOC(=O)c1sc(=NC(=O)c2cccc(Br)c2)n(C)c1C	1.3	1.4	5.2	-0.6	5.9	0.0
CN(C)c1cccc2c1c(NC(=O)c1ccc(Cl)cc1)nn2C	5.7*	3.6	-1.3	0.8	28.2	-1.0
COCCNS(=O)(=O)c1ccc(C2CNC(=O)C2)cc1 (stereo not drawn)	5.2*	0.2	2.1	-1.5	-0.1	1.2
SMILES	DAX1 inh-1	hcDAF12 agonist	hgDAF12 agonist	ssDAF12 agonist	AHR act	DAX1 inh-2
CCn1c(/C=C/c2c(C)n(CC)c3ccccc23)nc2ccccc2c1=O	-0.3	1.3	-1.1	-0.8	1.7	-0.1
COC(=O)Cc1ccc2c3ccccc3n(C)c2c1	0.7	5.8*	3.9	-1.2	-0.9	-0.3
COc1ccc(-c2nc3ccc(N4CCN(C)CC4)cc3c(=O)[nH]2)cc1	5.0*	-0.9	4.5	-0.9	56.4*	0.7
Cc1cccc(NC(=O)CSCC(=O)N2CCN(Cc3ccc4c(c3)OCO4)CC2)c1	-1.0	-2.7	-0.8	-1.4	2.8	-1.4
O=C(Cc1cccc(NC(=O)C2CCCN(C(=O)C3CC3)C2)c1)Nc1ccc(C(=O)N2CCOCC2)cc1 (stereo not drawn)	-1.7	3.3	-0.1	-0.7	x	1.1
Cc1cccc(C(=O)N[C@H](C(=O)Nc2nc3ccccc3[nH]2)C(C)C)c1	-0.3	-0.6	1.2	-0.4	17.8	-0.6
CC(C)Sc1nc(-c2cccs2)nc2cc(Cl)ccc12	x	0.2	-0.3	-0.9	x	-0.5
Cc1cc(N2CCN(c3ccc(F)cc3)CC2)nc2cc(O)ccc12	-0.8	-1.7	-1.4	-1.5	97.5*	0.0
CC(C)Oc1ccc(C2NC(=O)c3ccccc3O2)cc1 (stereo not drawn)	4.4*	-0.4	-1.5	0.1	-1.7	-0.1
Cc1cc(OC(C)C(=O)NCc2ccncc2)c2c(C)c(C)c(=O)oc2c1 (stereo not drawn)	2.2	1.7	0.1	-1.3	7.5	-2.1
CCCCNC(=O)[C@]1(C)CCC[C@@]2(C)C3CC[C@@]4(C)C[C@]3(CCC21)CC4=O (stereo partly drawn)	2.0	-1.7	-0.5	-1.3	-2.6	-0.6
O=C(COc1cccc(Br)c1)NN=C1c2ccccc2-c2ccccc21	-0.6	2.3	-0.1	-1.0	19.4	-0.2
C/C(=N\Nc1ncc(Cl)cc1Cl)c1ccc2c(c1)OCO2	1.1	2.5	3.2	-0.2	30.4	0.5
COc1ccc(NC(=O)CN(C)C(=O)CNC(=O)c2cccs2)cc1	1.1	-2.3	4.9	-1.1	5.3	-1.5
CCOc1ccc(C2Nc3ccc4ccccc4c3-c3c2c(=O)oc2ccccc32)cc1 (stereo not drawn)	0.2	1.4	-1.5	-1.4	5.8	1.7
Cc1cccc(NC(=O)c2onc3c2CCCC3)c1C	1.7	1.6	10.9*	-0.1	3.3	1.5
O=C(Cc1ccccc1F)Nc1ccc(S(=O)(=O)N2CCCCC2)cc1	0.1	-1.0	0.5	-0.6	2.2	-0.7
Cc1cccc(NC(=O)c2n[nH]c([N+](=O)[O-])c2Br)c1C	0.1	3.1	10.7*	0.6	9.0	3.6*
c1ccc(-c2nc3ccccc3n2C(c2ccccc2)c2nc3ccccc3[nH]2)cc1 (stereo not drawn)	x	4.8	12.5*	0.3	x	3.6
COc1cc(Cl)c(C)cc1NC(=O)c1ccc2c(c1)OCO2	2.7	0.5	1.8	-1.0	73.5*	0.2
CN(Cc1nccs1)C(=O)C1CCC(=O)N(CCCc2ccccc2)C1 (stereo not drawn)	0.0	-1.8	1.4	-1.6	x	-0.5
Cc1ccc(NC(=O)c2nnn(CC(=O)Nc3ccc4c(c3)OCO4)c2N)cc1C	-0.3	2.4	4.2	-0.5	10.3	0.3
CCOc1ccccc1NC(=O)c1csc(C)c1C	0.7	-2.3	-0.2	-1.1	71.0*	-0.9
